Source: PubChem BioAssay (National Center for Advancing Translational Sciences (NCATS))
Only some compounds are listed: those with a hit (about 19% of all), similar ones and a draw of the others.
HT1080NT lethal: kills 2HG-producing HT-1080-NT fibrosarcoma cells | HT-1080-NT fibrosarcoma viability, CellTiter-Glo ATP luminescence, 48 h | Potency, µM (doses to about 46.1 µM), inactives show at the highest dose activity, negative = less viability, actives largely listed as cytotoxic | 360,000 compounds, 1.6% hits;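 note: NT is the 2HG producing partner of a matched IDH1 knockdown line; potency is the fitted concentration of half-maximal effect; 0% = DMSO-treated cells and -100% = media-only wells without cells; nearly all actives have a fitted effect of over 55% in size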
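Toxicity toward the 2HG-producing NT line was scored as %Activity, normalised to DMSO and no-cell wells, from CellTiter-Glo luminescence after 48 hours' treatment.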
TDP1 cell CPT: growth inhibition of DT40 Tdp1-/-;hTDP1 cells with camptothecin (screen for TDP1 inhibitors) | chicken DT40 Tdp1-/-;hTDP1 cells + 20 nM CPT, ATP luminescence, 48 h | Potency, µM (doses to about 46.2 µM), inactives show at the top dose activity change, negative = growth inhibition, hits mostly inhibitors | 420,000 compounds, 12% hits | AID 686979; note: potency is the fitted concentration of half-maximal effect; nearly all actives have a fitted effect of over 55% in size
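Cell growth measured by CellTiter-Glo luminescence after a minimum 48 h, 37 C compound exposure with 20 nM CPT in Tdp1-knockout DT40 cells stably expressing hTDP1, seeded 400/well; qHTS titration format.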
TDP1 cell noCPT: qHTS for Inhibitors of human tyrosyl-DNA phosphodiesterase 1 (TDP1): qHTS in cells in absence of CPT. DT40 Tdp1-/- hTDP1 cells, no CPT, ATP luminescence, 48 h. Potency, µM (top dose mostly 46.2 µM), for inactives: at the top dose activity change, negative = growth inhibition, actives largely listed as inhibitors. 420,000 compounds, 15% hits; note: potency is the fitted concentration of half-maximal effect; nearly all actives have a fitted effect of over 55% in size
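Compound effects on proliferation are scored in DT40 Tdp1-/-;hTDP1 cells in the absence of CPT. ATP levels (CellTiter-Glo luminescence) are recorded after a ≥48 hr, 37 °C incubation.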
ELG1 DNA repair: inhibitors of ELG1-dependent DNA repair in HEK293T cells. HEK293T ELG1-luciferase reporter, luminescence, 16 h; DNA damage induced by 5-fluorouridine. 330,000 compounds, 2.3% hits. Potency, µM (doses to about 46.1 µM), for the others: at the highest dose activity change, negative = inhibition, hits mostly inhibitors; note: potency is the fitted concentration of half-maximal effect; nearly all actives have a fitted effect of over 55% in size
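Luminescence from the luciferase reporter, measured 30 min after ONE-Glo reagent at room temperature, was the read-out. Beforehand, 2,000 cells per well were exposed for 16 hr at 37 °C to 5-fluorouridine together with compound or vehicle.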
HT1080 IDH1KD tx: kills HT-1080 cells with IDH1 knockdown | HT-1080 IDH1 knockdown viability, ATP luminescence, 48 h | Potency, µM (series often up to 46.1 µM), inactives show at the top dose activity, negative = toxicity, usual class: cytotoxic | 360,000 compounds, 2% hits | AID 686971;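 note: potency is the fitted concentration of half-maximal effect; 0% = DMSO wells and -100% = cell-free medium wells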
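In this qHTS, HT-1080 cells depleted of IDH1 are exposed for 48 h at 37 °C to compound titrations. Toxicity is scored from CellTiter-Glo luminescence, with DMSO as full viability and medium alone as none.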
IL1B secr inh: blocks inflammasome-driven IL-1 beta release; activity change, % at 57.5 µM; 360,000 compounds, 4.7% hits; AID 743279; THP-1 LPS/ATP IL-1B secretion, AlphaLISA, 16 h; hits give low values; in the data active = activity change below about -50%; inconclusive = mostly about -30% to -49%
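THP-1 cells pretreated 1 hr with compounds (up to 57.5 uM final), then stimulated with LPS (250 ng/mL final) plus ATP (1.25 mM final); secreted IL-1B measured by AlphaLISA after 16 hr, decreased signal indicating inhibition.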
The depositor's hits bear a star; u = inconclusive; x = not tested or not shown; ! = not active in a repeat; [ ] = dose if it differs, or a comment. Unless noted, calls come from the whole dose curve; as a rule, active = well fitted curve in the direction sought with a large enough effect; inconclusive = small, poorly fitted or top-dose-only effect, or another doubt; inactive = no such curve, though single readings can be large; an effect the other way counts as inactive or inconclusive. Unless noted, % is set by controls: 0 for no effect and ±100 for the full control effect.

SMILES | HT1080NT lethal | TDP1 cell CPT | TDP1 cell noCPT | ELG1 DNA repair | HT1080 IDH1KD tx | IL1B secr inh
Cc1cccc(N/N=C(\C=N\N)C(=O)c2ccc(Br)cc2)c1 | x | x | x | -13% | x | x
COc1ccc(NC2=CC(=O)N(C)C2=O)cc1 | -16% | 19% | 3% | u | -14% | -3
CN1CCN(c2ccc(S(=O)(=O)N3CCCCC3)cc2NC(=O)c2cccc([N+](=O)[O-])c2)CC1 | -4% | -23% | -21% | -19% | -5% | -4
Cc1cccc(Nc2nnc(SCC(=O)Nc3cccc(S(=O)(=O)N4CCCCC4)c3)s2)c1 | -15% | 23µM* | 23µM* | u | -23% | -15
NS(=O)(=O)c1ccc(NC(=O)c2cnn3c2NC(=C2CC2)C=C3C(F)F)cc1 | x | -27% | -7% | x | x | x
OCC1(CCCc2ccccc2)CCN(C2CCC2)CC1 | -7% | -25% | 11% | -5% | -13% | -54*
COc1ccc(OC)c(N(CC(=O)Nc2ccc3c(c2)OCO3)S(=O)(=O)c2ccccc2)c1 | -10% | 26µM* | u | u | -13% | -17
N#Cc1cccnc1N1CCN(C(=O)c2cccc3c2C(=O)c2ccc(Cl)cc2S3(=O)=O)CC1 | u | u | 16µM* | u | -24% | -99*
CCOC(=O)c1cnc(-n2nc(C)cc2C)nc1Oc1ccccc1F | 14% | u | u | 0% | 16% | 33
CC(C)OC(=O)c1cc2c(ccn2C)n1CC(=O)N1CCC(Cc2ccccc2)CC1 | -28% | u | 21µM* | 1% | u | -8
CCC1(c2ccccc2)NC(=O)N(CC(=O)N(CC(=O)Nc2ccccc2C(F)(F)F)Cc2ccco2)C1=O (stereo not given) | 4% | -11% | -13% | 1% | 12% | -13
COc1ccccc1CNC(=O)CSC1=Nc2ccccc2N=C(c2ccc(F)cc2)C1 | x | 26µM* | u | x | x | x
CCOc1ccc(NC(=O)CCCNC(=O)Cn2cnc3sc(C)c(C)c3c2=O)cc1 | u | 1% | -24% | u | u | 9
Cc1noc(C)c1NC(=O)N(C)C[C@H]1Oc2c(NC(=O)Nc3ccc4c(c3)OCO4)cccc2C(=O)N([C@H](C)CO)C[C@@H]1C | -1% | 7% | -30% | 15% | -4% | 23
Cc1cc(C)c2[nH]c(O)c(N=NC(=S)NCC3CCCO3)c2c1 (stereo not given) | 8% | 6.5µM* | 6.5µM* | u | 15% | -2
COc1ccc2cnn(-c3ccc(C)cc3)c(=O)c2c1OC | 8% | 15µM* | 21µM* | u | 13%[9.24 µM] | 16
COc1ccc(Cn2c(-c3ccco3)nc3oc4cc(OC)ccc4c(=O)c3c2=O)cc1 | 14% | u | 16µM* | 0% | 13% | 0
COc1ccc(OC)c(C2CC(=O)c3c([nH]c(C(=O)OC(C)C)c3C)C2)c1 (stereo not given) | 5.8µM* | 0.82µM* | 0.82µM* | u | 3.3µM* | 10
Cc1ccc(-c2nnc(OCc3nc4ccccc4n3C)c3ccccc23)cc1 | 9% | u | -20% | x | 0% | 13
CC(C)Cc1ccc(CN2CCCC(NC(=O)CCN3CCOCC3)C2)cc1 (stereo not given) | -7% | u | u | -20% | -1% | -9
CC1(C2(O)CCCCC2)NCCc2ccccc21 (stereo not given) | 8% | -28% | u | 13% | 15% | -16
COc1ccc(-c2c(-c3ccsc3)oc3ccc(N4CCOCC4)cc23)cc1 | 14% | u | 16µM* | x | 9% | -5
O=C(c1cc(C(F)(F)F)cc(C(F)(F)F)c1)N1CCC2(CCCN(Cc3ccccc3)C2)CC1 | x | 10% | -20% | x | x | x
O=[N+]([O-])c1ccc(Cn2cc(-c3cccc(C(F)(F)F)c3)nn2)cc1 | 0% | u | 16µM*! | -1% | 1% | -12
CC(C)=CCN1CCN(CCC2=C(C)CCCC2(C)C)CC1CCO (stereo not given) | -6% | u | u | -6% | 0% | u
SMILES | HT1080NT lethal | TDP1 cell CPT | TDP1 cell noCPT | ELG1 DNA repair | HT1080 IDH1KD tx | IL1B secr inh
Cc1ccc(S(=O)(=O)N2CCCCC2)cc1NC(=O)c1cc2ccccc2o1 | 3% | u | u | u | -1% | -4
Cc1ccc(CC(=O)Nc2nc3c(s2)CCCC3)cc1 | u | u | u | u | u | 4
CCOC(=O)N1CCN(CCC(=O)c2ccc(Cl)cc2)CC1 | u | 2.3µM* | 3.3µM* | 0% | -18% | -1
Cc1ccc2[nH]c3c(=O)n(CC(=O)Nc4ccccc4N4CCN(C)CC4)ncc3c2c1 | -3% | u | u | u | -9% | -5
Cc1cccc(Nc2nc(Nc3cccc(C)c3)nc(N3CCOCC3)n2)c1 | x | 15µM* | 9.2µM* | x | x | x
CN(C)c1oc(-c2ccccc2Cl)nc1P(=O)(c1ccccc1)c1ccccc1 | -2% | u | u | u | -21% | -62*
Cc1cccc(OCC(=O)Nc2cc(S(=O)(=O)N3CCCCC3)ccc2N2CCN(C)CC2)c1 | -1% | u | u | u | -1% | -13
NC(=O)c1ccc(NC(=O)CNc2cc(S(=O)(=O)N3CCOCC3)ccc2N2CCCC2)cc1 | 1% | -22% | u | x | 3% | -5
COc1ccc(Nc2cc(C(=O)NCCCN3CCN(c4ccccc4F)CC3)c3ccccc3n2)c(OC)c1 | x | u | 16µM* | x | x | x
O=C(Cc1ccc(S(=O)(=O)N2CCOCC2)s1)Nc1cc(C(F)(F)F)ccc1N1CCCC1 | -2% | u | 21µM* | u | -10% | -8
COc1nc(C)ccc1-c1noc(-c2cccnc2)n1 | -5% | -4% | -5% | u | -1% | 74
CCc1ccc(CN2CCc3nc(N4CCN(CC)CC4)ncc3C2)cc1 | x | u | 16µM* | x | x | x
Cc1ccc(C)c(-c2[nH]ncc2CN2CCCC(CO)(Cc3ccccc3C)C2)c1 (stereo not given) | u | 7.3µM* | 13µM* | 1% | u | -80*
Cc1ccccc1CNC(=O)C(=O)NCC(c1ccco1)S(=O)(=O)c1cccs1 (stereo not given) | x | u | -3% | x | x | x
CCCNC(=O)C1(C)CCCN(C(=O)c2cccc(C#N)c2)C1 (stereo not given) | 18% | 4% | -7% | x | 19% | 9
O=C(Cn1c(NCCCO)nc2ccccc21)c1ccc([N+](=O)[O-])cc1 | 0% | u | 0% | -13% | 6% | -7
CCOC(=O)C1CCN(C(=O)Nc2cccc(Cl)c2)CC1 | 7% | 7% | -3% | 7% | 8% | 9
O=C(Cc1ccc(Cl)cc1)NCCc1csc2nc(-c3ccccc3F)nn12 | x | -25% | -13% | x | x | x
